This is a sample that favours compounds with a hit; in the whole collection about 4.4% have one here.
SKKanGAS inh – inhibitors of SKKanGAS S. pyogenes growth in kanamycin (SK-promoter or general growth effect); BacTiter-Glo, 6 h; inhibition, % at 7.5 µM; 300,000 tested, 1.3% active; AID 1662;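 active = mean replicate score, as percent of positive control median, at least 50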;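 note: strain carries kanamycin resistance gene driven by streptokinase promoter and grows in 40 µg/ml kanamycin; loss of luminescence reflects streptokinase promoter inhibition or plain growth inhibition; 0% = median of DMSO wells and 100% = positive control at its reference dose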
TIM10 inh – inhibits growth of TIM10 yeast strain; 330,000 tested, 1.4% active; inhibition, % at 10 µM; S. cerevisiae TIM10 strain growth, BacTiter-Glo luminescence, 24 h;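 active = inhibition of 40% or more at the single tested concentration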;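 note: wild-type TIM10 isogenic control strain grown at permissive 25 °C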
PfHsp90 yeast 2 – growth inhibition of yeast expressing Plasmodium Hsp90; S. cerevisiae expressing PfHsp90, BacTiter-Glo ATP, 48 h; yeast lacking PDR1 and PDR3 efflux regulators; 310,000 tested, 0.32% active; inhibition, % at 9.4 µM;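 active = every replicate shows inhibition above about 80%, whatever the replicate mean, limit read from the data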;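 note: 0% = DMSO neutral controls and 100% = 20 µM radicicol positive controls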
tim23-1 inh – growth inhibitors of tim23-1 mutant yeast; S. cerevisiae tim23-1 growth, BacTiter-Glo luminescence, 24 h; 330,000 tested, 1.3% active; inhibition, % at 20 µM; AID 463212;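 active = growth inhibition of the mutant yeast at or above 50%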;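 note: temperature-sensitive mutant grown at 25 °C; plate controls were DMSO-treated mutant yeast for no effect and medium wells lacking yeast for full effect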
tim10-1 inh – growth inhibitors of tim10-1 mutant yeast | S. cerevisiae tim10-1 ts strain growth, BacTiter-Glo, 24 h | AID 463190 | inhibition, % at 20 µM | 330,000 tested, 2.2% active;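 active = inhibition of at least 40%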;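 note: mutant grown at 25 °C; 0% = DMSO wells with yeast and 100% = wells holding no yeast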
tim10-1 confirm – confirmation of tim10-1 mutant yeast growth inhibitors; shares compounds with tim10-1 inh; S. cerevisiae tim10-1 ts strain growth, BacTiter-Glo, 24 h; inhibition, % at 20 µM; 7,400 tested, 56% active; AID 463213;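 active = inhibition of yeast growth at or above a set limit in either of two repeat tests at 20 µM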;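 note: tim10-1 mutant grown at permissive 25 °C to find synthetic lethal compounds; 0% = DMSO yeast wells and 100% = medium wells without yeast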
Numbers without * were called inactive; ? = inconclusive; · = no result given.

SMILES	SKKanGAS inh	TIM10 inh	PfHsp90 yeast 2	tim23-1 inh	tim10-1 inh	tim10-1 confirm
Cc1ccc(-n2c(-c3ccccc3)c[n+]3c2CCC3)cc1	-2	-1	0	4	-9	·
N/C(=N\OC(=O)c1ccc(F)cc1)c1ccc(Br)cc1	1	34	·	29	57*	46*
COc1cc(C)c(NC(=O)COc2ccc3c(c2)CCC3)cc1OC	·	12	-10	22	28	·
Cc1ccccc1OCC(=O)Nn1c(COc2ccccc2)nc2ccccc2c1=O	22	13	-11	40	45*	27
COc1ccc(/C=C2\CCCC3C2=NC(=S)NC3c2ccc(OC)cc2)cc1 (stereo not drawn)	13	24	-8	50	46*	28
Cc1ccc(NC(=O)CS(=O)Cc2nc(-c3ccc(C)cc3)oc2C)cc1 (stereo not drawn)	-1	22	10	20	40*	14
Cc1ccc(C(=O)NCc2ccccc2CN2CCCC2)cc1S(=O)(=O)N1CCOCC1	·	6	-4	2	4	·
CCC(CC)CN1CCC(CN2C(=S)NC[C@@H]2CC(C)C)CC1	·	·	12	·	·	·
O=C(O)CSc1ncnc2scc(-c3ccccc3)c12	2	10	-2	10	5	·
CCN(CC)CCN(C(=O)c1ccc2c(c1)CCCC2)c1nc2ccc(OC)cc2s1	-1	22	26	34	52*	36*
N#C/C(=C\c1ccc(F)cc1)C(=O)NC1CCS(=O)(=O)C1 (stereo not drawn)	-1	21	-66	20	23	·
O=C(O)/C=C/C(=O)NNc1ncnc2ccccc12	2	-23	-3	9	-11	·
COC(=O)C(C)N1CCC(=O)c2ccccc2S1(=O)=O (stereo not drawn)	1	-1	-3	2	-7	·
C/C(=N\Nc1cccc(C(F)(F)F)c1)c1ccc(O)cc1	2	9	9	16	45*	-10
CCCOc1cccc(-c2cc(-c3n[nH]c(=S)n3CC)c3ccccc3n2)c1	18	39	-3	38	43*	32*
O=C(C1CC1)N1CCc2cc(S(=O)(=O)NCCCN3CCCCC3)ccc21	-9	12	-5	1	-11	·
COc1ccc(-c2cnc(SCC(=O)Nc3cc(C)on3)n2Cc2ccco2)cc1	11	8	-5	18	44*	21
Cc1ccc2c(c1)c1c(n2C)C(C(N)=O)CCC1 (stereo not drawn)	-14	-13	·	15	4	·
COc1ccc(/C=C2\CC/C(=C\c3ccc(OC)c(OC)c3)C2=O)cc1OC	6	29	-3	31	19	·
Cc1cccc(C(=O)/C=C2/c3ccccc3CC(C)(C)N2C)c1	-2	31	6	36	38	·
Cc1cc(/C=C(\C#N)C(=O)NCc2ccco2)c(C)n1C1CCCC1	10	-5	-9	37	46*	31
COc1ccc(C(=O)Nc2ccccc2C(=O)Nc2ccccn2)cc1	3	17	24	45	43*	24
CCOC(=O)c1cc(C(C)(C)C)oc1CNC(=O)c1c(C)oc2c1CCCC2	9	28	-5	26	44*	33*
Cc1ccc(S(=O)(=O)CCC(=O)Nc2sccc2C(N)=O)cc1	·	3	-3	-4	-5	·
COc1ccc(S(=O)(=O)N(C)C[C@H]2Oc3c(NS(=O)(=O)c4cn(C)cn4)cccc3C(=O)N([C@H](C)CO)C[C@@H]2C)cc1	·	3	5	15	4	·
SMILES	SKKanGAS inh	TIM10 inh	PfHsp90 yeast 2	tim23-1 inh	tim10-1 inh	tim10-1 confirm
CCC(C)Sc1ccc([C@@H]2[C@H]3C(=O)N(CC)C(=O)[C@H]3[C@]3(C(=O)OC)CCCN23)cc1OC (stereo partly drawn)	·	8	22	9	3	·
O=C(COC(=O)c1cc(S(=O)(=O)N2CCOCC2)ccc1F)NCc1ccc2c(c1)OCO2	·	-13	·	-1	-6	·
O=C(OCc1nnc(-c2ccccc2)o1)c1ccco1	1	15	-8	-11	41*	12
CCCC(=O)Nc1cc(-c2nnc(OC)c3ccccc23)ccc1N1CCCCC1	19	39	·	37	49*	26
Cc1noc(C)c1C(=O)Nc1nc2ccc(S(C)(=O)=O)cc2s1	7	12	-49	28	16	·
Cc1c(C(=O)/C=C/c2cccs2)oc2ccc(F)cc12	-8	30	-24	31	45*	38*
Oc1ccc(C=Nc2cccc3ccccc23)c(O)c1	-3	22	-7	25	27	·
O=C(NCCS(=O)(=O)NC1CCCC1)c1ccccc1	-5	0	5	2	16	·
CCc1cc(-c2n[nH]c(=S)n2-c2cccc(C)c2)cs1	-9	22	-17	36	43*	30*
Cc1cc2c(=O)n(Cc3ccco3)c(SCC(=O)NCc3ccco3)nc2s1	2	10	6	23	22	·
C=C1CCC[C@]2(C)C[C@H]3OC(=O)C(CNCCN(CC)CC)[C@H]3CC12 (stereo partly drawn)	-3	18	-3	30	52*	48*
CSc1ccc(S(=O)(=O)NCc2ccccc2)cc1	-9	7	-5	42	46*	31*
CCCC(=O)Nc1cc(-c2nn(C)c(=O)c3ccccc23)ccc1N1CCCCC1	-2	22	-1	18	25	·
Nc1cc(S(=O)(=O)N2CCOCC2)ccc1N1CCCCC1	·	2	0	14	15	·
CC[n+]1c(/C=C2/C=C(C)CC(C)C2)sc2ccccc21 (stereo not drawn)	-8	39	-2	32	48*	26
COc1ccc(Cl)cc1NC(=O)C(C)OC(=O)C1=NNC(=O)CC1 (stereo not drawn)	·	-2	-28	10	3	·
Cc1cc(=O)n(-c2ccc3ccccc3n2)[nH]1	2	13	-15	12	54*	19
CCOC(=O)c1ccc(NC(=O)CC2COc3ccccc3O2)cc1 (stereo not drawn)	-2	22	-26	47	41*	29
C=C1[C@H]2O[C@H]2[C@@H](OC(C)=O)[C@@]2(C)[C@@H](OC(C)=O)C[C@@H](OC(C)=O)[C@@](C)(O)[C@@H]2[C@@H](OC(C)=O)[C@@]2(O)[C@@H](C)C(=O)O[C@H]2[C@H]1Cl	·	·	-2	·	·	·
C=CCn1c(SCc2ccc(C#N)cc2)nnc1-c1ccc(C)cc1	-3	17	·	36	44*	28
CC1Cc2ccccc2N1C(=O)COC(=O)c1c2c(nc3ccccc13)CCCCC2 (stereo not drawn)	5	35	11	35	41*	36*
O=C(c1cc(C2CC2)nn1-c1ccccc1)N1CCN(c2ccccn2)CC1	·	13	-23	30	42*	4
COC(=O)c1c(NC(=O)CSc2ccccc2N)sc(C)c1C	14	21	3	37	46*	36*
CC1(C)C(=O)C=CC(=O)C(C)(C)C(=O)C=CC(=O)C(C)(C)C2=CC=C(O2)C(C)(C)C(=O)C=CC1=O	·	·	8	·	·	·
CC(=O)N1CCN(c2cc3c(cc2F)c(=O)c(C(=O)O)cn3C2CC2)CC1	?	9	-11	8	-10	·

Source: PubChem BioAssay (several laboratories)
